SMILES strings stand for the structures. The panel holds about 83,000 compounds, 20% with a hit somewhere; the sample as a whole holds those more often.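 Plates (96-well) were seeded with cells, treated with compound at one concentration, and incubated for 48 hours before percent growth was determined.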 Activity calls are given as the source filed them. The calls were made as follows: active = growth percent below 10; inactive = the rest.

Our source for the growth values is PubChem BioAssay (NCI).

This test deals with DU-145 prostate. The experiment in a line: NCI-60 one-dose screen, 48 h (100 = growth as untreated, 0 = no growth, -100 = all killed). Conditions: 10 µM unless noted.
As to `CC(=O)N1CCN(CCNC(=O)n2cc(-c3ccncc3)c(-c3cc(O)cc(Cl)c3)n2)CC1`, the growth was 89.5% (inactive).
As to `CC(C)OCC1CO1` (centres undefined), the growth is 114% (inactive).
`Oc1ccc(Br)cc1/C=N/NC(=S)NC12CC3CC(CC(C3)C1)C2`: the growth is 9.26% (active).
With `CC(=O)N1CCN(CCNC(=O)n2cc(-c3ccncc3)c(-c3ccc(O)c(Cl)c3)n2)CC1`, the growth was 105% (inactive).
`CCOC(=O)/C(C#N)=C(/CC)OCC`: the growth is 106% (inactive).
On to `O=C1Nc2c(c(=O)n(-c3ccccc3)c3ccccc23)C(c2ccc(Cl)cc2)N1` (centres undefined), for which the growth is 86.7% (inactive).
`N=C(c1ccccc1)N(Cc1ccccc1)Cc1ccccc1`: the growth is 111% (inactive).
As for `COc1cccc(NC(=O)NCCNc2nccc(-c3c(-c4ccc(F)cc4)nc4sccn34)n2)c1`, the growth is 76.9% (inactive).
With `Cc1ccc(NC(=O)CCl)cc1Cl`, the growth is 111% (inactive).
